TIM10 inh – growth inhibitors of TIM10 yeast strain | S. cerevisiae TIM10 strain growth, BacTiter-Glo luminescence, 24 h | inhibition, % at 10 µM | 330,000 compounds, 1.4% hits | AID 463195;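 active = inhibition of 40% or more at the single tested concentration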;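 also: wild-type TIM10 isogenic control strain grown at permissive 25 °C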
NALP3 yeast inh – inhibitors of NALP3 inflammasome in yeast; Yeast reconstituted NLRP3/ASC/caspase-1, beta-gal luminescence, 24 h; inhibition, % at 10 µM; 330,000 compounds, 0.39% hits;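 active = inhibition of 50% or more; inactive = inhibition below 50%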
tim10-1 inh – tim10-1 yeast growth inhibition. inhibition, % at 20 µM. 330,000 compounds, 2.2% hits. S. cerevisiae tim10-1 ts strain growth, BacTiter-Glo, 24 h;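 active = inhibition of at least 40%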;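 also: mutant grown at 25 °C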
NALP1 yeast inh – inhibitors of NALP1 inflammasome in yeast; S. cerevisiae NALP1/ASC/caspase-1 growth, X-gal OD620, 72 h; inhibition, % at 10 µM; 280,000 compounds, 0.61% hits; AID 2071; in the data active = inhibition mostly above about 24%, no sharp cut-off; inactive = mostly below about 32%
tim23-1 inh – inhibits growth of tim23-1 mutant yeast | inhibition, % at 20 µM | AID 463212 | 330,000 compounds, 1.3% hits | S. cerevisiae tim23-1 growth, BacTiter-Glo luminescence, 24 h;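 active = growth inhibition of the mutant yeast at or above 50%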;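 also: temperature-sensitive mutant grown at 25 °C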
tim10-1 confirm – tim10-1 yeast growth inhibition, confirmed. shares compounds with tim10-1 inh. S. cerevisiae tim10-1 ts strain growth, BacTiter-Glo, 24 h. inhibition, % at 20 µM. 7,400 compounds, 56% hits;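 active = inhibition of yeast growth at or above a set limit in either of two repeat tests at 20 µM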;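 also: tim10-1 mutant grown at permissive 25 °C to find synthetic lethal compounds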
tim10 confirm – TIM10 yeast growth inhibition, confirmed. inhibition, % at 10 µM. AID 463215. 4,600 compounds, 63% hits. shares compounds with TIM10 inh. S. cerevisiae tim10 strain growth, BacTiter-Glo luminescence, 24 h;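 active = inhibition of yeast growth at or above a set limit in either of two replicates at 10 µM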; also: this counterscreen used the strain with wild-type TIM10
tim23-1 conf – tim23-1 yeast growth inhibition, confirmed; shares compounds with tim23-1 inh; S. cerevisiae tim23-1 growth, BacTiter-Glo luminescence, 24 h; inhibition, % at 20 µM; 4,400 compounds, 83% hits;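 active = inhibition above about 39% in either of two replicate wells at 20 µM, limit read from the data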;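 also: temperature-sensitive tim23-1 mutant grown at 25 °C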
Hits are given with their value; i = inactive; nt = no result shown. Only some compounds are listed: those with a hit (about 4% of all), similar ones and a draw of the others.

SMILES	TIM10 inh	NALP3 yeast inh	tim10-1 inh	NALP1 yeast inh	tim23-1 inh	tim10-1 confirm	tim10 confirm	tim23-1 conf
CCOC(=O)c1sc2nc(NC(=O)C(C)(C)C)sc2c1C	41	i	55	i	63	31	44	57
Cc1nc2ccccc2c(=O)n1/N=C/c1ccc([N+](=O)[O-])o1	50	i	53	i	71	75	68	73
COc1ccc(N=Nc2ccc(O)c3ncccc23)cc1	i	i	i	nt	i	nt	nt	nt
CCN(CC(=O)Nc1ccc(Br)cc1)CC(=O)Nc1cc(C)on1	i	i	i	nt	i	nt	nt	nt
COc1ccc(C(=O)O/N=C(\N)Cc2ccc(Cl)c(Cl)c2)cc1OC	88	i	58	i	70	34	i	i
Cc1ccccc1N1CCN(S(=O)(=O)c2ccc3oc(=O)ccc3c2)CC1	42	i	79	i	68	65	54	57
COCC(=O)Nc1cc(Cl)ccc1C	i	i	i	i	i	nt	nt	nt
COc1ccc(NC(=O)c2ccc([N+](=O)[O-])o2)cc1	41	i	64	i	59	45	43	58
NNC(=O)c1[nH]c(-c2ccccc2)cc1-c1ccccc1	41	i	57	i	53	44	i	46
CCCC(=O)N1CCN(c2ccc(NC(=O)c3cccs3)cc2)CC1	i	i	i	i	i	nt	nt	nt
CCOc1cccc(C(=O)NC(=S)NCc2cccnc2)c1	i	i	i	i	i	nt	nt	nt
COc1ccc(S(=O)(=O)N=C2C=C(C)C(=O)C(C)=C2)cc1	i	i	i	i	i	nt	nt	nt
O=C(/C(=N\O)n1cncn1)c1ccc(Cl)cc1Cl	i	i	i	i	i	nt	nt	nt
Cc1ccc(NC(=O)CN2C(=O)S/C(=C/c3ccncc3)C2=O)cc1	42	i	45	i	56	42	43	51
CC(C)(C)C(=O)Nc1ccc(C(=O)OC2CCCCC2)cc1	i	i	41	i	50	i	nt	42
CC1=C(CC(=O)c2ccccc2)C(=O)c2ccccc2C1=O	i	i	48	i	64	42	nt	69
COc1ccc(NC(=S)Nc2cc(C)[nH]n2)cc1Cl	i	i	i	nt	i	nt	nt	nt
CC(C)OC(=O)n1c(=S)oc2ccccc21	47	i	53	i	76	37	i	67
COc1ccc(CCNC(=O)COc2ccc(S(=O)(=O)NC3CCCCC3)cc2Cl)cc1	i	i	i	i	i	nt	nt	nt
Oc1ccc(Cl)cc1-c1cc(-c2ccccc2)n[nH]1	55	i	43	i	60	36	58	i
O=S(=O)(c1ccccc1)c1ncc(C(F)(F)F)cc1Cl	i	i	46	i	53	i	nt	51
O=Cc1ccc(OCc2cccc(C(F)(F)F)c2)cc1O	i	i	45	i	57	48	nt	42
COc1ccccc1C/C(N)=N/OC(=O)c1cccc([N+](=O)[O-])c1	81	i	52	i	70	41	86	67
O=C1Nc2ccccc2/C1=N\N=C\C1=C(N2CCOCC2)C(=C\c2ccccc2)/CC1	47	i	61	i	58	52	36	51
O=C(Nc1ccc2c(c1)OCCO2)NC12CC3CC(CC(C3)C1)C2	47	i	51	i	59	43	i	43
CCN(C[C@H]1N[C@@](C)(C(=O)OC)[C@H]2C(=O)N(C)C(=O)[C@@H]12)C(=O)COC	i	i	i	nt	i	nt	nt	nt
CCOC(=O)C1Nc2ccccc2C2c3ccccc3CC12 (stereo not given)	i	i	50	nt	59	51	nt	60
Fc1ccc(COc2ccc(Br)cc2CNCc2ccncc2)cc1	i	i	i	i	i	nt	nt	nt
CCCNC(=O)c1nnsc1S(=O)(=O)c1ccc(Cl)cc1	76	i	75	104	64	66	70	63
